The values below come from PubChem BioAssay AID909 (National Center for Advancing Translational Sciences (NCATS), 2007).

SMILES strings stand for the structures. The list shows a part of the results. Results filed as inconclusive are left out. The source made the active and inactive calls. The call rests on the fitted dose curve; in most records, active means well fitted inhibition curve with a large enough effect in the main read-out, with a control signal flat; inconclusive means small, poorly fitted or top-dose-only effect, or a change in a side signal; inactive means no such curve, though single readings can be large or run the other way.

Sequence of Caspase-7 (Homo sapiens) (P55210 24-198 limits assumed): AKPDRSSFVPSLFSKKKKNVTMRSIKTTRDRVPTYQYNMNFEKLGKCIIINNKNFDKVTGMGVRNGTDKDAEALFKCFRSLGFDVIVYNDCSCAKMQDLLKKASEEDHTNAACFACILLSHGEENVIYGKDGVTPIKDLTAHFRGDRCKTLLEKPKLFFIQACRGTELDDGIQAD
Sequence of Caspase-7 (Homo sapiens) (P55210 207-303 limits assumed): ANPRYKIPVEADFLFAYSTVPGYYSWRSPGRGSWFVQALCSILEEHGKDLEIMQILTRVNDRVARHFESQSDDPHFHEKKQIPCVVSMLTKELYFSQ

The assay has as its target Caspase-7 (Homo sapiens) (UniProt P55210). The assay can be described thus: Concentration-Response Counterscreen for Redox Active Inhibitors of Caspase-7: Catalase. The conditions noted are these: Caspase-7 Ac-DEVD-AFC fluorescence rate, catalase buffer; series mostly up to 57.5 µM; activity, negative = inhibition: at the top concentration. The source says: NIH Molecular Libraries Screening Centers Network [MLSCN] NIH Chemical Genomics Center [NCGC] MLSCN Grant: 1 X01 MH078950-01 PI Name: Dr. James Wells, Dr. Enrique Perez-Paya, Dr.Janice Williams, Dr. Dennis Wolan, a person NCGC Assay Overview: The caspases (Cysteine Aspartyl Protease) comprise a related family of 14 dimeric proteases that are critical mediators of apoptosis (programmed cell death) and inflammation. The caspases represent an important class of drug targets for stroke, ischemia, cancer and inflammatory diseases. […] One goal of this project was to identify compounds that act as allosteric inhibitors via stabilizing the procaspase form of the enzyme. […] After initiation of the assay with substrate the plates were rapidly read using an automated robotic system (Kalypsys, Inc.) to maintain consistent timing. […]
NCGC Assay Protocol Summary: Caspase 7 was prepared in buffer (50 mM HEPES pH 7.5, 50 mM KCl, 200 mM NaCl, 50 units/well catalase (from bovine liver, Sigma cat#100), 0.1% CHAPS) at a concentration of 66.6 nM and 3 uL was dispensed to all wells using black solid Kalypsys 1536-well plates. […] The plates were then exposed using 405 nm excitation/520 nm emission filters for 4 sec and read at 20 sec intervals for 3 min. […]
In general terms: The purpose of a counterscreen is to sort out artefacts and off-target activity.
On to `CCN1C(=O)/C(=C2/Sc3ccccc3N2CCCS(=O)(=O)O)SC1=S`, for which the “activity, negative = inhibition” value was -22.9% (inactive). For `N#CC1=C(N)Oc2cc(O)ccc2C1C1CCCCC1` (configuration not stated), the Potency was 31.6 µM (active).
